Several values for one entry are separate records, joined by “and”; a condition that tells them apart may be missing. Equal values may be shown once. Records with an inconclusive call do not appear. Where a call stands in place of a potency, no number is given. Some structures have more than one record in an assay (separate samples or runs), and their calls can disagree. Activity calls are given as the source filed them. Unless noted, calls follow the shape of the dose curve; as a rule, active = well fitted curve in the direction sought with a large enough effect in the repeat runs; inconclusive = weak or mixed curves; inactive = no such curve, though single readings can be large; an effect the other way counts as inactive or inconclusive.
Key:
[1] = qHTS assay to identify small molecule antagonists of the glucocorticoid receptor (GR) signaling pathway - cell viability counter screen (AID 720693); also: nearly all actives have a fitted effect of over 55% in size; also: potency is read from the fitted curve at half-maximal effect
[2] = qHTS assay for identifying genotoxic compounds that show differential cytotoxicity against isogenic chicken DT40 cell lines with known DNA damage response pathways - wild type cell line (AID 743012); also: nearly all actives have a fitted effect of over 60% in size; also: potency is read from the fitted curve at half-maximal effect
How it was run: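 CellTiter-Glo luminescence readout of viability in wild type DT40 cells after 40 h compound exposure at 37 C/5% CO2; 300 cells/well; reagent incubated 30 min at room temperature before reading.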

[3] = qHTS assay for identifying genotoxic compounds that show differential cytotoxicity against isogenic chicken DT40 cell lines with known DNA damage response pathways - Rev3 mutant cell line (AID 743014); also: nearly all actives have a fitted effect of over 55% in size; also: potency is read from the fitted curve at half-maximal effect
[4] = qHTS assay for identifying genotoxic compounds that show differential cytotoxicity against isogenic chicken DT40 cell lines with known DNA damage response pathways - Rad54/Ku70 mutant cell line (AID 743015); also: nearly all actives have a fitted effect of over 60% in size; also: potency is read from the fitted curve at half-maximal effect
[5] = qHTS assay to identify small molecule antagonists of the androgen receptor (AR) signaling pathway - cell viability counter screen (AID 743033; also: nearly all actives have a fitted effect of over 45% in size)
[6] = qHTS assay to identify small molecule antagonists of the androgen receptor (AR) signaling pathway using the MDA cell line - cell viability counter screen (AID 743041; also: nearly all actives have a fitted effect of over 45% in size; also: potency is read from the fitted curve at half-maximal effect)
How it was run: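 Cytotoxicity counter screen: MDA-kb2 AR-luc cells, compound + R1881, 16 h, 37C, 0% CO2; CellTiter-Fluor added at 15.5 h, fluorescence read after 30 min.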

[7] = target: Androgen receptor (Homo sapiens) (UniProt P10275); experiment: qHTS assay to identify small molecule antagonists of the androgen receptor (AR) signaling pathway (AID 743035; active = well fitted inhibition curve with a large enough effect in the signal ratio in the repeat runs, not every such curve was filed as active; the % refers to the signal ratio; also: potency is read from the fitted curve at half-maximal effect)
How it was run: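 AR-bla HEK293 reporter cells; 4 h settle at 37C/5% CO2; compound + R1881 agonist, 16 h at 37C; LiveBLAzer B/G FRET substrate 2 h RT; fluorescence intensity read. qHTS format.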

[8] = target: Androgen receptor (Homo sapiens) (UniProt P10275); experiment: qHTS assay to identify small molecule agonists of the androgen receptor (AR) signaling pathway using the MDA cell line (AID 743040; also: nearly all actives have a fitted effect of over 20% in size)
How it was run: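 Luciferase read-out, ONE-Glo, 30 min RT. Cells: MDA-kb2 AR-luc, MMTV promoter with AR and GR response elements. Compound exposure 16 h, 37C, 0% CO2, after 5 h pre-incubation. qHTS agonist mode.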

[9] = target: Androgen receptor (Homo sapiens) (UniProt P10275); experiment: qHTS assay to identify small molecule antagonists of the androgen receptor (AR) signaling pathway using the MDA cell line (AID 743042; also: nearly all actives have a fitted effect of over 55% in size)
How it was run: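 MDA-kb2 breast carcinoma cells carrying MMTV-luciferase (AR/GR responsive) were co-treated with compounds and the agonist R1881 for 16 h at 37C. Inhibition read as ONE-Glo luminescence; CellTiter-Fluor fluorescence measured in parallel for cytotoxicity.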

[10] = target: Androgen receptor (Homo sapiens) (UniProt P10275); experiment: qHTS assay to identify small molecule agonists of the androgen receptor (AR) signaling pathway (AID 743036; active = well fitted activation curve with a large enough effect in the signal ratio in the repeat runs, with a control signal flat, not every such curve was filed as active; the % refers to the signal ratio)
How it was run: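 HEK293 cells stably carrying a UAS-driven beta-lactamase reporter (GeneBLAzer AR-UAS-bla-GripTite) were plated at 2,000 cells/well, rested 4 h at 37C, then exposed to compounds in DMSO for 16 h. LiveBLAzer B/G FRET substrate was added for 2 h at room temperature; fluorescence read.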

Chain of Androgen receptor (Homo sapiens) (P10275 whole entry, looked up): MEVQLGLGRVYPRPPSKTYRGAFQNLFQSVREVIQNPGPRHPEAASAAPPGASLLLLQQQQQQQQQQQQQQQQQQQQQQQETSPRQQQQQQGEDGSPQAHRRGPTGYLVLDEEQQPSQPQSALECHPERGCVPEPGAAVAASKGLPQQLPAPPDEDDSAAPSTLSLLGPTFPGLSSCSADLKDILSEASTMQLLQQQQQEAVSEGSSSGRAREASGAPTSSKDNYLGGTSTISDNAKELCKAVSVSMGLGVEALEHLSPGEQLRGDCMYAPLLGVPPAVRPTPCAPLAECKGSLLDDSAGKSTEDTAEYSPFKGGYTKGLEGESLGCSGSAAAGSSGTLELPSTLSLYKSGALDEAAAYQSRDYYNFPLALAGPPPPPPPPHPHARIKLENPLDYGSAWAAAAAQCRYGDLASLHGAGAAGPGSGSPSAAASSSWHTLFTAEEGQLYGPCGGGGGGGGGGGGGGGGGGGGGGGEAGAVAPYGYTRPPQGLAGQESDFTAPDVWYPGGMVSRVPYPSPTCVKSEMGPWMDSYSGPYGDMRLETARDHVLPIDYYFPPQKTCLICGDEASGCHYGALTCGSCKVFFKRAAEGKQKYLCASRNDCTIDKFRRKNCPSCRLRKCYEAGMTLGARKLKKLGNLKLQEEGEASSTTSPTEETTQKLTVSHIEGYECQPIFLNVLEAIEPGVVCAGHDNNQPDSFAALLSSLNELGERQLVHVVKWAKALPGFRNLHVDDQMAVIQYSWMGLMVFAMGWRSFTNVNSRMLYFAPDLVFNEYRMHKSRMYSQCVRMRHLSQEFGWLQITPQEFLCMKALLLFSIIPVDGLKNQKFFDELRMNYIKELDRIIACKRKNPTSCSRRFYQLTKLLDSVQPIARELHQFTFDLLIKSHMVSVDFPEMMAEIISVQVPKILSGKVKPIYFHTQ

Structure (SMILES) | Potency [1] | Potency [2] | Potency [3] | Potency [4] | Potency [5] | Potency [6] | Potency [7] | outcome [8] | Potency [9] | Potency [10]
Cc1c(C)c2c(c(C)c1O)CC[C@@](C)(CCC[C@H](C)CCC[C@H](C)CCCC(C)C)O2 | inactive | inactive | inactive | inactive | inactive | inactive | – | – | – | –
CCCCC/C=C\C/C=C\CCCCCCCC(=O)O | inactive | inactive | inactive | inactive and 54.5 µM (active) | inactive | inactive | – | – | – | –
O=C(Oc1ccccc1)Oc1ccccc1 | inactive | inactive | inactive | inactive | inactive | inactive | – | – | – | –
O=C1NC(=O)[C@@H]2CC=CC[C@H]12 | inactive | 61.1 µM (active) | 48.6 µM (active) | – | inactive | inactive | – | – | – | –
c1ccc(C(O[C@@H]2CCCN(CCc3ccc4c(c3)OCO4)C2)c2ccccc2)cc1 | inactive | 38.6 µM (active) | 30.6 µM (active) | 30.6 µM (active) | inactive | inactive | – | – | – | –
CN(C)Cc1cc(C(C)(C)C)c(O)c(C(C)(C)C)c1 | inactive | 17.2 µM (active) | 17.2 µM (active) | 17.2 µM (active) | – | inactive | – | – | – | –
Nc1nc(N)nc(-c2cc(Cl)ccc2Cl)n1 | inactive | inactive | inactive | – | inactive | inactive | – | – | – | –
Nc1ccc(NCCO)c([N+](=O)[O-])c1 | inactive | inactive | – | inactive | inactive | – | – | – | – | –
CC(C)NC[C@@H](O)COc1ccc(CC(N)=O)cc1 | inactive | inactive | inactive | – | – | inactive | – | – | – | –
O=C1CCc2cc(OCCCCc3nnnn3C3CCCCC3)ccc2N1 | inactive | inactive | inactive | – | inactive | inactive | – | – | – | –
COc1c(C)c2c(c(O)c1C/C=C(\C)CCC(=O)OCCN1CCOCC1)C(=O)OC2 | inactive | 0.531 µM (active) | 0.422 µM (active) | 0.422 µM (active) | – | inactive | 0.674 µM (active) | inactive | inactive | –
O=c1oc2cc(O)ccc2c2oc3cc(O)ccc3c12 | inactive | inactive | inactive | – | inactive | inactive | – | – | – | –
CCCCOC(=O)CO | inactive | inactive | – | inactive | inactive | inactive | – | – | – | –
OC12N=C(c3ccccc3)SC1Cc1cc(Cl)ccc12 (stereo not given) | inactive | 68.6 µM (active) | 68.6 µM (active) | 43.3 µM (active) | – | inactive | – | – | – | –
O=C(O)c1cc(=O)c2ccccc2o1 | inactive | inactive | inactive | inactive | inactive | inactive | – | – | – | –
O=C1CCc2ccc(OCCCCN3CCN(c4cccc(Cl)c4Cl)CC3)cc2N1 | inactive | 5.96 µM (active) | 5.31 µM (active) | 6.68 µM (active) | inactive | inactive | – | – | – | –
CC(C)(C)NSc1nc2ccccc2s1 | inactive | inactive | inactive | inactive | – | inactive | 55.9 µM (active) | inactive | inactive | –
O=C(O)c1cc(N=Nc2ccc([N+](=O)[O-])cc2)ccc1O | 21.5 µM (active) | inactive | inactive | inactive | inactive | 47.7 µM (active) | – | – | – | –
CCCCCCCCCCC[C@@H](C[C@@H]1OC(=O)[C@H]1CCCCCC)OC(=O)[C@H](CC(C)C)NC=O | inactive | 1.06 µM (active) | 0.376 µM (active) | – | inactive | inactive | – | – | – | –
COc1ccc2cc1Oc1ccc(cc1)C[C@H]1c3c(cc4c(c3Oc3cc5c(cc3OC)CCN(C)[C@@H]5C2)OCO4)CCN1C | inactive | 7.5 µM (active) | 8.41 µM (active) | 8.41 µM (active) | – | – | – | inactive | inactive | –
CN1CCCCC1CCN1c2ccccc2Sc2ccc(S(C)=O)cc21 (stereo not given) | inactive | 29.8 µM (active) | 29.8 µM (active) | 29.8 µM (active) | inactive | inactive | – | – | – | –
CCCC(=O)OCCc1ccccc1 | inactive | inactive | inactive | – | inactive | inactive | – | – | – | –
CN1CCN(Cc2cc(-c3ccc4[nH]c(=O)oc4c3)co2)[C@@H](c2ccc(F)cc2)C1 | inactive | 14.8 µM (active) | 16.6 µM (active) | 14.8 µM (active) | – | inactive | – | – | – | –
C=CCn1c(=O)n(CC=C)c(=O)n(CC=C)c1=O | inactive | inactive | – | inactive | inactive | inactive | – | – | – | –
CN(C)C(=O)COC(=O)Cc1ccc(OC(=O)c2ccc(N=C(N)N)cc2)cc1 | inactive | inactive | inactive | inactive | inactive | inactive | – | – | – | –
O=C1CCCCCCCCCCCCCCCO1 | inactive | inactive | – | inactive | inactive | inactive | – | – | – | –
CCN(CC)c1ccc2c(-c3ccc(S(=O)(=O)O)cc3S(=O)(=O)[O-])c3ccc(=[N+](CC)CC)cc-3oc2c1 | – | – | – | – | – | – | – | – | – | inactive
